# Test results from PubChem BioAssay (Tox21).
# A number with no mark means an inactive call. Records with an inconclusive call do not appear. A call without a number means that no potency is given here. Calls of active or inactive are those of the source. Unless noted, the call rests on the fitted dose curve; in most records, active means well fitted curve in the direction sought with a large enough effect in the repeat runs; inconclusive means weak or mixed curves; inactive means no such curve, though single readings can be large; an effect the other way counts as inactive or inconclusive.
# Key:
# [1] = molecular target: Thyrotropin receptor (Homo sapiens) (UniProt P16473); assay: qHTS assay to identify small molecule agonists of the thyroid stimulating hormone receptor (TSHR) signaling pathway (AID 1224843; calls by dose curve; further: nearly all actives have a fitted effect of over 45% in size)
# Procedure, shortened: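 Cell line HEK293 with TSHR; density 800/well. Exposure 30 min RT. Readout HTRF cAMP (cAMP-d2/anti-cAMP-cryptate), 1 h RT before reading.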
# [2] = qHTS assay to identify small molecule agonists of H2AX (AID 1224845; active means well fitted activation curve with a large enough effect in the signal ratio in the repeat runs, not every such curve was filed as active; the % refers to the signal ratio)
# Procedure, shortened: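 Wild-type CHO-K1 cells plated overnight, then exposed 3 hr at 37C to compounds at 15 concentrations (0.76% DMSO). Lysed, then HTRF anti-pH2AX(S139)-cryptate/anti-H2AX-d2 detection after 24 hr at room temperature; emissions 665 and 620 nm.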
# [3] = qHTS assay to identify small molecule agonists of the hypoxia (HIF-1) signaling pathway (AID 1224846; active means well fitted activation curve with a large enough effect in the signal ratio in the repeat runs, not every such curve was filed as active; the % refers to the signal ratio)
# Procedure, shortened: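 HRE-bla ME-180 cells (beta-lactamase reporter under hypoxia response element) were plated at 2,000 cells/well in medium with 0.5% dialyzed FBS, rested 5 hrs, then given compounds in DMSO for 17 hrs at 37C, 5% CO2. Reporter induction was read with CCF4-AM FRET substrate.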
# [4] = qHTS assay to identify small molecule agonists of H2AX - cell viability counter screen (AID 1224847; calls by dose curve; further: nearly all actives have a fitted effect of over 30% in size; further: potency means the concentration at half of the fitted maximal effect)
# Procedure, shortened: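 For this counter screen, overnight-attached CHO-K1 cells received test compounds (15 concentrations, 0.76% DMSO final); 3 hr later at 37C, CellTiter-Glo reagent was added and luminescence recorded after 30 min at room temperature.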
# [5] = qHTS assay to identify small molecule agonists of the estrogen related receptor (ERR) signaling pathway from Tox21 library (AID 1224849; calls by dose curve; further: nearly all actives have a fitted effect of over 15% in size); conditions: ERR reporter cell line, ONE-Glo luciferase, 18 h; at 92.4 µM (top of the series) unless noted
# Procedure, shortened: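 ERR reporter cell line (NTP) seeded, rested 6 h at 37 C/5% CO2, then pinned with Tox21 compounds in DMSO. After 18 h at 37 C, ONE-Glo luciferase luminescence was read following 30 min at room temperature.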
# [6] = qHTS RealTime-Glo MT Cell Viability Assay in HepG2 cells - 24 hour (AID 1224867); further: nearly all actives have a fitted effect of over 50% in size
# Procedure, shortened: (§1)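 Compound treatment began 5 h after plating HepG2 cells (600/well) with NanoLuc luciferase and prosubstrate. Plates stayed at 37 C for 40 h; luminescence was captured at six time points, 0 h through 40 h.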
# [7] = qHTS RealTime-Glo MT Cell Viability Assay in HEK293 cells - 32 hour (AID 1224868); further: nearly all actives have a fitted effect of over 50% in size; further: potency means the concentration at half of the fitted maximal effect
# Procedure, shortened: (§2)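 Quantitative high-throughput screen of the Tox21 10K library in HEK293: cells and RealTime-Glo reagents plated together, compound added at 5 h, luminescence monitored through 40 h at 37 C.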
# [8] = A CellTox Green Cytotoxicity Assay to monitor cytotoxicity in HEK293 cells - 0 hour (AID 1224869); further: nearly all actives have a fitted effect of over 50% in size
# Procedure, shortened: (§3)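 HEK293 cells premixed with CellTox Green dye were seeded at 600 cells/well and left 5 h at 37 C/5% CO2 before pin transfer of 23 nL compound in DMSO. Fluorescence from dye bound to dead-cell DNA was read during 40 h treatment.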
# [9] = qHTS RealTime-Glo MT Cell Viability Assay in HepG2 cells - 40 hour (AID 1224870); further: nearly all actives have a fitted effect of over 50% in size; further: potency means the concentration at half of the fitted maximal effect
# Procedure, shortened: (§4)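 HepG2 cells mixed with RealTime-Glo MT reagents (NanoLuc plus cell-permeant prosubstrate) were seeded at 600 cells/well, incubated 5 h at 37 C/5% CO2, then pinned with compounds in DMSO; nonlytic luminescence tracked viability during 40 h treatment.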
# [10] = qHTS RealTime-Glo MT Cell Viability Assay in HEK293 cells - 16 hour (AID 1224872); further: nearly all actives have a fitted effect of over 50% in size; further: potency means the concentration at half of the fitted maximal effect
# Procedure, shortened: as §2
# [11] = qHTS RealTime-Glo MT Cell Viability Assay in HepG2 cells - 8 hour (AID 1224873); further: nearly all actives have a fitted effect of over 55% in size
# Procedure, shortened: as §4
# [12] = qHTS RealTime-Glo MT Cell Viability Assay in HEK293 cells - 40 hour (AID 1224874); conditions: RealTime-Glo luminescence; max response: hits give low values; further: nearly all actives have a fitted effect of over 50% in size; further: potency means the concentration at half of the fitted maximal effect
# Procedure, shortened: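 HEK293 cells mixed with RealTime-Glo reagents (NanoLuc plus cell-permeant prosubstrate) at 600 cells/well, preincubated 5 h at 37 C/5% CO2, then given 23 nL compound in DMSO. Nonlytic luminescence from viable cells was read at 0, 8, 16, 24, 32 and 40 h.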
# [13] = A CellTox Green Cytotoxicity Assay to monitor cytotoxicity in HEK293 cells - 24 hour (AID 1224875); further: nearly all actives have a fitted effect of over 45% in size
# Procedure, shortened: as §3
# [14] = A CellTox Green Cytotoxicity Assay to monitor cytotoxicity in HepG2 cells - 16 hour (AID 1224876); further: nearly all actives have a fitted effect of over 45% in size
# Procedure, shortened: (§5)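 HepG2 cells were seeded together with the CellTox Green dye at 600 cells/well, left 5 h at 37 C/5% CO2, then given compounds in DMSO. Fluorescence from dye bound to dead-cell DNA was read repeatedly over 40 h of treatment at 37 C.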
# [15] = qHTS RealTime-Glo MT Cell Viability Assay in HepG2 cells - 32 hour (AID 1224877); further: nearly all actives have a fitted effect of over 55% in size
# Procedure, shortened: as §1
# [16] = A CellTox Green Cytotoxicity Assay to monitor cytotoxicity in HepG2 cells - 24 hour (AID 1224878); further: nearly all actives have a fitted effect of over 45% in size
# Procedure, shortened: as §5
# [17] = A CellTox Green Cytotoxicity Assay to monitor cytotoxicity in HepG2 cells - 40 hour (AID 1224879); further: nearly all actives have a fitted effect of over 40% in size
# Procedure, shortened: as §5
# [18] = qHTS assay to identify small molecule agonists of the hypoxia (HIF-1) signaling pathway - cell viability counter screen (AID 1224844; calls by dose curve; further: nearly all actives have a fitted effect of over 50% in size)
# Procedure, shortened: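 HRE-bla ME-180 cells in medium with 0.5% dialyzed FBS were preincubated 5 hrs at 37C, exposed to compounds for 17 hrs, then viability was read as CellTiter-Glo luminescence after 30 min at room temperature, in the reporter wells.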
# [19] = A CellTox Green Cytotoxicity Assay to monitor cytotoxicity in HEK293 cells - 40 hour (AID 1224871); further: nearly all actives have a fitted effect of over 45% in size
# Procedure, shortened: as §3
# [20] = qHTS assay to identify small molecule antagonists of the estrogen related receptor (ERR) signaling pathway from Tox21 library (AID 1224848)
# Procedure, shortened: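 Screening used an ERR reporter line supplied by NTP, exposed for 18 h at 37 C to library compounds delivered in DMSO. Signal was luciferase luminescence developed with ONE-Glo at room temperature for 30 min.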
# Thyrotropin receptor (Homo sapiens), sequence (P16473 whole entry, looked up): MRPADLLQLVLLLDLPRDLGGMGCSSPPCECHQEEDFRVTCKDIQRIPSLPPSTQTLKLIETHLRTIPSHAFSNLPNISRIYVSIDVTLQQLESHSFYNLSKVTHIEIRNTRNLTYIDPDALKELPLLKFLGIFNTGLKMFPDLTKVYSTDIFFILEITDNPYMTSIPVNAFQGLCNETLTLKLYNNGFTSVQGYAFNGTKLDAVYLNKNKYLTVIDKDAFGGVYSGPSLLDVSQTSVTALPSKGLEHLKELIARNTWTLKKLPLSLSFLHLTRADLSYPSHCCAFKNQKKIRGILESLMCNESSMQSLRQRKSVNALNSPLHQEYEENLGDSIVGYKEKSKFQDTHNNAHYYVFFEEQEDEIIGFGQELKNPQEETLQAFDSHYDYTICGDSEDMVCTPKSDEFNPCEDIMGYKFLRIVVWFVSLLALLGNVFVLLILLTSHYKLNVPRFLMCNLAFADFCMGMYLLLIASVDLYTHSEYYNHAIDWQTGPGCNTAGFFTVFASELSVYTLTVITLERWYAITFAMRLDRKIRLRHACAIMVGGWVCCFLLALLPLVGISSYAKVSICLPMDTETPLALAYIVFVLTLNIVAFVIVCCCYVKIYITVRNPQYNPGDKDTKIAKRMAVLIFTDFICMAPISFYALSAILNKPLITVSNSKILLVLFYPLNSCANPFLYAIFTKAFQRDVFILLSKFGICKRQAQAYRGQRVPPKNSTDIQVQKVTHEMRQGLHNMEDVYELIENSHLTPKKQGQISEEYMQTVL
compound,measurement,setting,value
C/C=C\C/C=C/CCCCCCCCOC(C)=O,Potency,[1],inactive
same,Potency,[2],inactive
same,outcome,[3],inactive
same,Potency,[4],inactive
same,"activity change, positive = activation",[5],-15%
same,Potency,[6],inactive
same,Potency,[7],inactive
same,Potency,[8],inactive
same,Potency,[9],inactive
same,Potency,[10],inactive
same,Potency,[11],inactive
same,max response,[12],-25.6%
same,Potency,[13],inactive
same,Potency,[14],inactive
same,Potency,[15],inactive
same,Potency,[16],inactive
same,Potency,[17],inactive
Oc1c(I)cc(I)c2cccnc12,Potency,[1],inactive
same,Potency,[18],inactive
same,Potency,[4],inactive
same,"activity change, positive = activation",[5],-8.8% [at 42.5 µM]
same,Potency,[6],inactive
same,Potency,[8],inactive
same,Potency,[9],inactive
same,Potency,[19],inactive
same,Potency,[10],inactive
same,Potency,[11],inactive
same,Potency,[13],inactive
same,Potency,[14],inactive
same,Potency,[15],inactive
same,Potency,[16],inactive
same,Potency,[17],inactive
CC(C)(C)CC(=O)OCC(=O)[C@@]1(O)CC[C@H]2[C@@H]3CCC4=CC(=O)C=C[C@]4(C)[C@H]3[C@@H](O)C[C@@]21C,Potency,[1],inactive
same,Potency,[2],inactive
same,outcome,[3],inactive
same,Potency,[4],55.2 µM (active)
same,Potency,[20],26.6 µM (active)
same,"activity change, positive = activation",[5],-49.3% [at 42.5 µM]
same,Potency,[6],inactive
same,Potency,[7],19 µM (active)
same,Potency,[8],inactive
same,Potency,[9],inactive
same,Potency,[19],inactive
same,Potency,[11],inactive
same,Potency,[12],19 µM (active)
same,Potency,[14],inactive
same,Potency,[15],inactive
same,Potency,[16],inactive
same,Potency,[17],inactive
O=[N+]([O-])c1ccc(O/N=C/c2cc(Br)c(O)c(Br)c2)c([N+](=O)[O-])c1,Potency,[1],inactive
same,Potency,[18],inactive
same,outcome,[3],inactive
same,Potency,[6],inactive
same,Potency,[7],43.4 µM (active)
same,Potency,[8],inactive
same,Potency,[9],inactive
same,Potency,[19],inactive
same,Potency,[11],inactive
same,Potency,[12],43.4 µM (active)
same,Potency,[13],inactive
same,Potency,[14],inactive
same,Potency,[16],inactive
same,Potency,[17],inactive
O=[N+]([O-])c1cc(C2CCCCC2)c(O)c([N+](=O)[O-])c1,Potency,[1],inactive
same,Potency,[2],inactive
same,Potency,[4],11.3 µM (active)
same,"activity change, positive = activation",[5],-69.4%
same,Potency,[7],12.3 µM (active)
same,Potency,[8],inactive
same,Potency,[9],48.9 µM (active)
same,Potency,[19],inactive
same,Potency,[10],27.5 µM (active)
same,Potency,[12],12.3 µM (active)
same,Potency,[13],inactive
OC(CCN1CCCC1)(c1ccccc1)C1CCCCC1 (stereo not given),Potency,[1],inactive
same,Potency,[18],inactive
same,Potency,[4],inactive
same,Potency,[6],inactive
same,Potency,[7],inactive
same,Potency,[8],inactive
same,Potency,[9],inactive
same,Potency,[19],inactive
same,Potency,[10],inactive
same,Potency,[11],inactive
same,max response,[12],-3.9%
same,Potency,[13],inactive
same,Potency,[14],inactive
same,Potency,[15],inactive
same,Potency,[16],inactive
same,Potency,[17],inactive
O=C(CCc1ccc(O)cc1)c1c(O)cc(O)cc1O,Potency,[1],inactive
same,Potency,[18],inactive
same,"activity change, positive = activation",[5],-22.5%
same,Potency,[6],inactive
same,Potency,[7],39.8 µM (active)
same,Potency,[8],inactive
same,Potency,[9],inactive
same,Potency,[19],inactive
same,Potency,[10],25.1 µM (active)
same,Potency,[11],inactive
same,Potency,[12],39.8 µM (active)
same,Potency,[13],inactive
same,Potency,[15],inactive
same,Potency,[16],inactive
same,Potency,[17],inactive
